Measured values taken from PubChem BioAssay.
Calls of active or inactive are those of the source. The rule behind the calls is not given here.

Assay: P. aeruginosa biofilm formation inhibitors, primary screen, PAO1 strain, BacTiter-Glo luminescence, LB-PBS (AID 1144)
Settings: 12 h, higher = more signal

z-score, inactive:
COc1ccc([Si](C)(C)[C@@H]2[C@@H](CCO)O[C@]3(C(=O)N(Cc4cccc(N5CCOC5=O)c4)c4ccccc43)[C@H]2C)cc1 -0.631, COCCOC(=O)N1C(=O)[C@@]2(c3ccccc31)[C@H](C(N)=O)[C@H]1C(=O)O[C@H](c3ccccc3)[C@H](c3ccccc3)N1[C@@H]2c1ccc(O)cc1 -0.166, O=C1C[C@@](C(=O)NCc2ccccc2)(c2ccc([N+](=O)[O-])cc2)[C@@H](c2ccc(CO)cc2)N1CC12CC3CC(CC(C3)C1)C2 0.657, COCC(=C=CC[C@H](O)c1cccc(OCCO)c1)CCO -0.833, COCCCNC(=O)[C@@]1(Cc2ccccc2CN=[N+]=[N-])N=C(c2ccc(OCCCO)cc2)O[C@H]1c1ccccc1CN=[N+]=[N-] -1.5, COC(=O)[C@]1(Cc2ccccc2)N=C(c2ccc(OCCCO)cc2)O[C@@H]1c1ccccc1N=[N+]=[N-] -0.441, COC(=O)[C@@]1(Cc2ccc(F)cc2)[C@H]2c3cc(C(=O)N(C)C)n(Cc4ccc(C)o4)c3C[C@H]2CN1C(=O)c1ccccc1 -0.927, CC(C)=CCCC(C)=CC(O)C1C=CC2C(=O)N(c3ccccc3)C(=O)C2N1Nc1ccc(C(C)C)cc1 (stereo not given) -0.603, COc1ccccc1CN1C(=O)c2ccccc2[C@@H](C(=O)NCc2ccccc2)[C@@H]1c1ccc(CO)cc1 1.29, CC#CC(=O)Oc1ccc(Br)cc1C=CC(=O)OCC 0.0278, O=C(NC1CC1)[C@@H]1c2ccccc2C(=O)N(C2Cc3ccccc3C2)[C@H]1c1ccc(CO)cc1 -0.994, COCCCNC(=O)[C@@H]1c2ccccc2C(=O)N(Cc2ccccc2OC)[C@H]1c1ccc(CO)cc1 -2.25, O=C(O)[C@H](Cc1ccccc1)n1cc(-c2ccccc2)nn1 0.192, C=CC[C@]1(C(=O)NCc2ccccc2)N=C(c2ccc(OCCCO)cc2)O[C@H]1c1ccccc1CN=[N+]=[N-] -0.728, CN1C(=O)C2C=CC(C(O)c3ccc(F)cc3)N(N(c3ccccc3)c3ccccc3)C2C1=O (stereo not given) -0.0417, C=CCC(OC(C)=O)[C@@H]1[C@@H](N(Cc2ccc(-c3cccc(C(F)(F)F)c3)o2)C(=O)Cc2ccc(OC)cc2)c2cc(OCCCO)ccc2N1C(=O)c1ccc2ccccc2c1 (stereo not given in full) -1, CN(C)CCCCCCNC(=O)[C@@H]1C[C@@H]2C(=O)N[C@@H](CCCC[N+](C)(C)C)C(=O)N2[C@@H]1c1ccc(O)cc1 0.0162, CC(C)CNC(=O)[C@@]1(Cc2ccccc2I)c2ccccc2C(=O)N(Cc2ccccc2C(F)(F)F)[C@H]1c1ccc(CO)cc1 0.0415, C=CC[C@]1(C(N)=O)N=C(c2ccc(OCCCO)cc2)O[C@H]1c1ccccc1 -0.717, COCCCNC(=O)[C@@]1(Sc2ccc(C)cc2)CC(=O)N(Cc2ccccc2Cl)[C@@H]1c1ccc(CO)cc1 -0.915, CCCC=C(CCC)[C@@H](NC(=O)OCC(C)C)c1ccccc1 0.173, OCC1C=C(/C=C/c2ccccc2)CN1Cc1ccccc1Br (stereo not given) 0.0784, CN1C(=O)C2C=CC(C(O)C=Cc3ccc([N+](=O)[O-])cc3)N(Nc3ccccc3)C2C1=O (stereo not given) -0.585, COC(=O)[C@@]1(Cc2ccccc2)[C@H]2c3cc(C(=O)N4CCCC4)n(Cc4ccc(O)c(OC)c4)c3C[C@H]2CN1C(=O)c1ccccc1 0.633, CN(C)CCCCCCNC(=O)[C@@H]1C[C@@H]2C(=O)N3CCC[C@H]3C(=O)N2[C@@H]1c1ccc(O)cc1 -0.999, C[N+](C)(C)CCCC[C@@H]1NC(=O)[C@H]2C[C@@H](C(=O)NCCCCCCNC(=O)CS)[C@@H](c3ccc(O)cc3)N2C1=O -0.15, COC(=O)C(CC#Cc1ccc2c(c1)[C@]1(C(=O)N2)[C@H](c2ccccc2OCCO)N2[C@H](c3ccccc3)[C@H](c3ccccc3)OC(=O)[C@H]2[C@@H]1C(=O)O)C(=O)OC -0.367, NCCCCCNC(=O)[C@H]1C[C@H]2C(=O)N3CCC[C@H]3C(=O)N2[C@H]1c1ccc(O)cc1 -0.12, C=CCC(OC(C)=O)[C@@H]1[C@@H](N(Cc2ccc(-c3ccccc3)cc2)C(=O)Cc2ccc(F)cc2)c2cc(OCCCO)ccc2N1C(=O)c1ccc2ccccc2c1 (stereo not given in full) 0.197, CCOc1ccc(N2C(=O)CSC2c2cccc([N+](=O)[O-])c2)cc1 (stereo not given) -0.245, C=C(CCCC)/C(=C/C[C@H](OC(C)=O)c1ccccc1OCCO)c1cnc2ccccc2c1 0.489, C=CC[C@]1(C(N)=O)COC(c2ccc(OCCCO)cc2)=N1 -0.151, COCCOC(=O)N1C(=O)[C@@]2(c3cc(C#CC4=CCCCC4)ccc31)[C@H](C(N)=O)[C@H]1C(=O)O[C@H](c3ccccc3)[C@H](c3ccccc3)N1[C@@H]2c1ccc(O)cc1 -1.29, O=C1O[C@@H](c2ccccc2)[C@@H](c2ccccc2)N2[C@@H](c3ccc(OCCO)cc3)[C@]3(C(=O)Nc4ccc(C#CC5=CCCCC5)cc43)[C@@H](C(=O)N3CCCCCCC3)[C@H]12 -0.334, COc1ccc([Si](C)(C)[C@@H]2[C@@H](CCn3cc([C@H](O)c4ccccc4)nn3)O[C@]3(C(=O)N(Cc4cccc(N5CCC5=O)c4)c4ccccc43)[C@H]2C)cc1 -1.1
